From PubChem BioAssay (NCI)
About 79,000 compounds went through this panel and 15% of them were active in at least one assay; those are over-represented in the sample as a whole. Unmarked numbers belong to inactive results. Activity calls are given as the source filed them. No stated cut-off is given here; in the data, active means growth inhibition above about 70%; inactive means the rest.

Columns and labels:
[1] = NCI Yeast Anticancer Drug Screen. Data for the rad50 strain (AID 155);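 further: 0% = growth of vehicle-only cultures of the same strain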; details: S. cerevisiae rad50 strain growth inhibition; at 50.0 µM; active compounds read high
How it was run: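 Inhibition values express reduced yeast growth in compound-treated cultures relative to vehicle-treated controls.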

[2] = NCI Yeast Anticancer Drug Screen. Data for the mec2-1 strain (AID 157); details: S. cerevisiae mec2-1 strain, at 50.0 µM, active compounds read high
How it was run: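 Cells of the genetically defined mec2-1 yeast strain are incubated with test compound. Inhibition of growth is calculated against vehicle-treated controls.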

[3] = NCI Yeast Anticancer Drug Screen. Data for the sgs1 mgt1 strain (AID 161);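 further: 0% = growth of cultures given vehicle only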; details: S. cerevisiae sgs1 mgt1 strain, at 50.0 µM, active compounds read high
How it was run: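 Read-out: growth inhibition vs vehicle controls. Cells: mutant yeast strain deficient in DNA damage repair.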

[4] = NCI Yeast Anticancer Drug Screen. Data for the cln2 rad14 strain (AID 165);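 further: 0% = growth equal to vehicle treated cultures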; details: S. cerevisiae cln2 rad14 strain, at 50.0 µM, active compounds read high
How it was run: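 The screen exposed genetically defined yeast (cln2 rad14) to test compounds and scored growth inhibition relative to vehicle-treated controls.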

[5] = NCI Yeast Anticancer Drug Screen. Data for the bub3 strain (AID 167); details: S. cerevisiae bub3 mutant strain, at 50.0 µM, active compounds read high
How it was run: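 Steps: expose the mutant yeast strain to compound; grow alongside vehicle-treated cultures; measure growth; express inhibition against the vehicle cultures.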

[6] = NCI Yeast Anticancer Drug Screen. Data for the mlh1 rad18 strain (AID 175); details: S. cerevisiae mlh1 rad18 strain growth inhibition; at 50.0 µM; active compounds read high
How it was run: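 Compound-treated yeast growth, normalised to vehicle controls. Strain bears defined DNA repair mutations.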

Row | Compound | growth inhibition [1] | growth inhibition [2] | growth inhibition [3] | growth inhibition [4] | growth inhibition [5] | growth inhibition [6]
1 | Cc1ccc(CI)cc1 | -2.15% | -6.7% | -22.9% | 18.9% | 20.1% | 19.5%
2 | CCN1CCC(O)(c2ccccc2)C(C(=O)c2ccccc2)C1 (centres undefined) | 5.15% | -17.1% | 5.3% | 20.7% | -10.9% | 16.4%
3 | CNC(=S)P(c1ccccc1)c1ccccc1 | 9.4% | 15.2% | 7.1% | 22.4% | 13.4% | 10.4%
4 | COC(=O)C1C(=O)CC2N(C)C1C(C)(C)C2(C)C (centres undefined) | 47.9% | 21.4% | 60.6% | 4.8% | 38.4% | 56.1%
5 | CCCCCCCCCCCC[C@@H](O)[C@H]1CC[C@H]([C@H](O)CCCC[C@H](O)CCCCC[C@@H](O)CC2=C[C@H](C)OC2=O)O1 | 10% | -7.05% | -20.8% | -7.5% | -1.65% | -41.2%
6 | CNC(=O)Oc1cccc(NC(=O)OC(C)(C)C)c1 | 3.5% | 14.8% | 27.1% | 1.45% | 29.1% | 15.1%
7 | ClCCCCCCCCCCCl | 10.9% | -2.55% | -13.2% | -11.8% | -15.2% | -8.8%
8 | O=C1CC23c4ccccc4N4C(=O)CC5OCC=C6CN1C2CC6C5C43 (centres undefined) | 4.1% | -34.5% | -7.15% | 7.9% | 12.8% | 6.8%
9 | C/C=C/C=C\C=C/C(O)CC(OP(=O)(O)O)C(C)(O)/C=C/C1CC=CC(=O)O1 (centres undefined) | -9.75% | -52% | -20.4% | 8.65% | -3.35% | -44.2%
10 | O=C(O)CC(=O)O.[Co+2].[NH-]CC(=O)O.[NH-]CC(=O)O | 15.4% | -6.65% | 10.2% | 0.8% | -0.9% | -15.9%
11 | CC[n+]1c(C)n(-c2ccccc2)c(=O)c2ccccc21 | -0.3% | -6.85% | 4.75% | 18.2% | -10.9% | 6.25%
12 | CNC(Cc1ccccc1)c1ccc(OC)cc1 (centres undefined) | 27.1% | 17.2% | 32.3% | 5.75% | 34.6% | 35.6%
13 | O=S1(N2CC2)=NP(N2CC2)(N2CC2)=NP(N2CC2)(N2CC2)=N1 (centres undefined) | -20.9% | -22.5% | -16.8% | 11.2% | -33% | -67.1%
14 | C=CCC1(OC(C)=O)CCC2C3CCC4CC=CCC4(C)C3CCC21C (centres undefined) | -9.9% | 4.5% | -8.85% | -51.4% | 1% | -9.4%
15 | COC(=O)c1cccc2cc3cccc[n+]3cc12 | 3.7% | -5.5% | -9.3% | -35.3% | -1.05% | 0.75%
16 | Nc1cc(S(=O)(=O)F)ccc1Cl | 26.3% | 6.1% | 20.1% | 35.5% | 22.9% | 23.6%
17 | O=NO.O=NO.[NH-]C1CCCCC1[NH-].[Pd+2] (centres undefined) | -11.2% | 13.1% | 15.2% | 21.2% | 9.05% | -0.3%
18 | CCCCOP(=O)(/C=C/c1ccccc1)OCCCC | 86.3% (active) | 77.9% (active) | 80.2% (active) | 24.7% | 74.2% (active) | 80.8% (active)
19 | CC(F)C(N)C(=O)O (centres undefined) | -7.9% | -3.65% | -7.75% | -1.7% | -0.1% | -11.9%
